GRK2 aptamer HTS = compounds blocking aptamer binding on GRK2 – biochemical, human GRK2, bead flow cytometry, HTS, primary screen; FAM-aptamer displacement from GRK2; actives 0.59% (n = 330,000); Beta-adrenergic receptor kinase 1 (Homo sapiens), P25098; inhibition of aptamer binding, % at 10 µM; AID 488847, 2010;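 active means inhibition of aptamer binding above 40%, roughly 3 SD of noise, on plates passing a quality check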;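 further: median bead fluorescence of bound FAM aptamer so fluorescent compounds give negative values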
Exocytosis inh = LAMP-1 surface exposure blockers, TALL-104 cells – cell-based, flow cytometry, MLPCN library, primary screen | TALL-104 LAMP-1 surface exposure; cells stimulated with thapsigargin and PMA | inhibition, % at 10 µM | actives 0.66% (n = 360,000) | AID 651702, 2012;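 active means inhibition above about 55%, limit read from the data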
NadD block = inhibitors of S. aureus NadD, primary screen, biochemical, colorimetric, uHTS. purified NadD enzyme, colorimetric absorbance read-out. inhibition, % at 20 µM. actives 0.78% (n = 360,000). AID 602399, 2012; in the data active means inhibition above about 26%
PP1 counter = PP1-alpha phosphatase inhibitors, primary screen, counter-screen for PP5 inhibitor project, biochemical, fluorescence, OMFP substrate, single point | Serine/threonine-protein phosphatase PP1-alpha catalytic subunit (Homo sapiens), P62136 | purified PP1alpha | inhibition, % at 6.7 µM | actives 0.9% (n = 320,000);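 active means inhibition above the mean inhibition of all tested compounds plus 3 SD, computed separately for each screening campaign, cut at about 15% in these data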
B2AR ag = beta2AR agonists driving receptor internalization, primary screen, cell-based, FAP fluorogen, flow cytometry | Am2.2-beta2AR cells | response, % (no concentration beside the values) | actives 0.43% (n = 340,000);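 active means response above a set limit, near 3 SD of response in nonfluorescent compounds, cut at about 42% in these data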
Target sequence (P07550 whole entry, looked up): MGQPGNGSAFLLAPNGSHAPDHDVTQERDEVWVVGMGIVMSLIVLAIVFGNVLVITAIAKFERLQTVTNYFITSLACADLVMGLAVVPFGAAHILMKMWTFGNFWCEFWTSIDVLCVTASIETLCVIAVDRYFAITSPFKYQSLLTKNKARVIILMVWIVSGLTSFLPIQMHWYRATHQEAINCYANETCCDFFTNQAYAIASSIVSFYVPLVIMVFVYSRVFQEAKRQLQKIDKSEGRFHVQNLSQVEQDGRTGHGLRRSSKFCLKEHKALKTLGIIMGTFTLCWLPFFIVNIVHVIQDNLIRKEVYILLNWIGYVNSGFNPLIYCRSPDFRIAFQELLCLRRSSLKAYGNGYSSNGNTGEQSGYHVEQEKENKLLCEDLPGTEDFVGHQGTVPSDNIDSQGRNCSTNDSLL
PP1 confirm = PP1 phosphatase inhibitors, confirmation, biochemical, fluorescence, OMFP substrate, triplicate | AID 2358, 2010 | purified PP1alpha | actives 52% (n = 1,900) | shares compounds with PP1 counter | inhibition, % at 6.7 µM;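 active means mean PP1 inhibition above a set limit taken from the earlier primary screen, cut at about 15% in these data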
PP5 inh counter = PP5 phosphatase inhibition by PP1 hits, confirmation, counter-screen for PP1 inhibitor project, biochemical, fluorescence, triplicate. shares compounds with PP1 counter. purified PP5c, OMFP fluorescence. inhibition, % at 6.7 µM. actives 4% (n = 1,900). AID 2360, 2010;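 active means mean PP5 inhibition over triplicate wells above about 9.5% taken from the earlier PP1 screen, limit read from the data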
Starred values were filed as active, the others as inactive. An excerpt weighted towards active compounds, which were near 2.9% of everything screened.

How did O=C1NC(=O)C(=Cc2ccco2)C(=O)N1 do in these assays?
Exocytosis inh: 23; NadD block: 5; B2AR ag: 9

What do the screens show for `N=Cc1c(O)n(-c2ccc(C34CC5CC(CC(C5)C3)C4)cc2)c(=O)[nH]c1=O`?
GRK2 aptamer HTS: 1; Exocytosis inh: -2; NadD block: 8; PP1 counter: 20*; B2AR ag: 7; PP1 confirm: 22*; PP5 inh counter: 4

How did Clc1ccc(C(c2ccc(Cl)cc2)n2cc[n+](CC(OCc3ccc(Cl)cc3Cl)c3ccc(Cl)cc3Cl)c2)cc1 (centres undefined) do in these assays?
GRK2 aptamer HTS: 0; Exocytosis inh: -8; NadD block: 80*; PP1 counter: 52*; B2AR ag: -49; PP1 confirm: 35*; PP5 inh counter: 9

How did COc1ccc(OC)c(N2C(=O)/C(=C/c3ccco3)C(=O)NC2=S)c1 do in these assays?
GRK2 aptamer HTS: 100*; PP1 counter: 68*; PP1 confirm: 17*; PP5 inh counter: -4

Results for Clc1ccc(CSC(Cn2ccnc2)c2ccc(Cl)cc2Cl)cc1 (centres undefined) ?
GRK2 aptamer HTS: 4; Exocytosis inh: 21; NadD block: 19; PP1 counter: 26*; B2AR ag: 6; PP1 confirm: 20*; PP5 inh counter: 3

What do the screens show for `COc1cccc(C(c2nnnn2C(C)(C)C)N2CCC3(CC2)C(=O)NCN3c2ccccc2)c1OC` (centres undefined)?
Exocytosis inh: 5; NadD block: 4

What do the screens show for `Cc1nc2cc([N+](=O)[O-])ccc2c(=O)n1-c1cccc(Br)c1`?
GRK2 aptamer HTS: 0; Exocytosis inh: -3; NadD block: -3; PP1 counter: -2; B2AR ag: 6

What do the screens show for `CN1CCN2c3ccc(N)cc3CC3(C(=O)NC(=O)NC3=O)C2C1` (centres undefined)?
Exocytosis inh: -3; NadD block: -2; B2AR ag: -2

What do the screens show for `C[C@@]12C(=O)OC(=O)[C@]1(C)C1CCC2O1`?
GRK2 aptamer HTS: 0; Exocytosis inh: -5; NadD block: 4; PP1 counter: 95*; B2AR ag: 81*; PP1 confirm: 93*; PP5 inh counter: 93*

How did N#CC(Br)Br do in these assays?
GRK2 aptamer HTS: 0; Exocytosis inh: -5; NadD block: 5; PP1 counter: -4; B2AR ag: -2

Results for c1ccc(Cn2ccnc2)cc1 ?
GRK2 aptamer HTS: 0; Exocytosis inh: -3; NadD block: 6; PP1 counter: -3; B2AR ag: -10

Results for O=C(Nc1ccc(Cl)cc1)N1CC1 ?
Exocytosis inh: 1; NadD block: 1; B2AR ag: -2

Results for O=C(O)C1C2CCC(O2)C1C(=O)NC1CCCCC1 (centres undefined) ?
GRK2 aptamer HTS: 3; Exocytosis inh: -6; NadD block: -3; PP1 counter: 73*; B2AR ag: -1; PP1 confirm: 48*; PP5 inh counter: 56*

How did CN1C(=O)N(C)C(=O)C2(Cc3cc(N)ccc3N3CCN(c4ccccc4F)CC32)C1=O (centres undefined) do in these assays?
GRK2 aptamer HTS: 2; PP1 counter: 23*; PP1 confirm: 32*; PP5 inh counter: 1

Results for Clc1ccc(COC(Cn2ccnc2)c2ccc(Cl)cc2Cl)cc1 (centres undefined) ?
GRK2 aptamer HTS: 0; Exocytosis inh: 7; NadD block: 29; PP1 counter: 29*; B2AR ag: 5; PP1 confirm: 20*; PP5 inh counter: 2

How did O=C1/C(=C\c2ccccc2)C2OCC=C3CN4CCC56c7ccccc7N1C5C2C3CC46 (centres undefined) do in these assays?
GRK2 aptamer HTS: 0; Exocytosis inh: 19; NadD block: -8; PP1 counter: 6; B2AR ag: 1

What do the screens show for `CC(N)C(=O)NC1C2C(=C(O)CC(O)C2O)C(=O)OC1(C)C(Cl)Cl` (centres undefined)?
Exocytosis inh: 9; NadD block: 0; B2AR ag: 19

Results for COc1ccc(OC)c(CC(=O)O)c1 ?
GRK2 aptamer HTS: 0; Exocytosis inh: 1; NadD block: 0; PP1 counter: -3; B2AR ag: -7

What do the screens show for `COc1ccc(NC(=O)C2C3CCC(O3)C2C(=O)O)c(OC)c1` (centres undefined)?
GRK2 aptamer HTS: 0; Exocytosis inh: 1; NadD block: -1; PP1 counter: 75*; B2AR ag: 1; PP1 confirm: 29*; PP5 inh counter: 46*

What do the screens show for `O=C(O)C1C2CCC(O2)C1C(=O)Nc1ccc(Cl)cc1` (centres undefined)?
GRK2 aptamer HTS: 3; Exocytosis inh: -2; NadD block: 0; PP1 counter: 63*; B2AR ag: 6; PP1 confirm: 18*; PP5 inh counter: 26*

How did CC1Oc2cc3c(-c4c(O)cc(O)c5c(O)c6c(cc45)OC(C)C(C)C6=O)c(O)cc(O)c3c(O)c2C(=O)C1C (centres undefined) do in these assays?
GRK2 aptamer HTS: 0; Exocytosis inh: -1; NadD block: 36*; PP1 counter: 57*; B2AR ag: 1; PP1 confirm: 25*; PP5 inh counter: 2

Results for COCCNC(=O)N1[C@H]2CC[C@@H]1C(C(=O)OC)=C(c1ccc(OC)c(OC)c1)C2 ?
GRK2 aptamer HTS: 1; Exocytosis inh: -1; NadD block: 2; PP1 counter: 1; B2AR ag: 1

How did COc1cccc(CCNCc2ccc(SC)cc2)c1 do in these assays?
GRK2 aptamer HTS: 0; Exocytosis inh: -2; NadD block: -7; PP1 counter: 1; B2AR ag: -5

What do the screens show for `C[C@]12CCC3=C4CCC(=O)C=C4CC[C@H]3C1CC[C@@H]2O` (some centres undefined)?
GRK2 aptamer HTS: 0; Exocytosis inh: -7; NadD block: -7; PP1 counter: -3; B2AR ag: 0

What do the screens show for `O=C1NC(=S)N(c2ccc(F)cc2)C(=O)/C1=C/c1ccco1`?
GRK2 aptamer HTS: 99*; PP1 counter: 40*; PP1 confirm: 68*; PP5 inh counter: 1

Assay outcomes deposited in PubChem by several laboratories.
